The results in this text go back to PubChem BioAssay (NCI).

Among the test systems are HCT-15 colon; HT29 colon; SNB-75 CNS; SNB-19 CNS; U251 CNS; PC-3 prostate; SK-MEL-5 melanoma; UACC-62 melanoma; LOX IMVI melanoma; SK-MEL-28 melanoma.
Experiment in all cases: NCI-60 one-dose screen, 48 h (100 = growth as untreated, 0 = no growth, -100 = all killed)
Holding throughout (conditions): 10 µM unless noted

About 83,000 compounds went through this panel and 20% of them were active in at least one assay; those are over-represented in the sample as a whole.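 How to read the values: 0–100, growth inhibition (40 = 60% inhibited); 0, no net growth; -100 to 0, cell death (-40 = 40% of starting cells died; -100 = all dead).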 A number with no mark means an inactive call. The source made the active and inactive calls. How the source made its calls: active means growth percent below 10; inactive means the rest.

As to `C/C=C(\C)C(=O)O[C@@H]1C(O)[C@H]2OC(COC(=O)CCC(=O)CCCCCC[C@H](CCCCC)O[C@@H]3OC(C)[C@H](OC(C)=O)C(O)[C@H]3O2)[C@H]1OC(=O)/C=C/c1ccccc1` (stereo not given in full), the growth with HCT-15 colon is 13%; in the experiment with HT29 colon, 5.27% (active); with SNB-75 CNS it was 1.65% (active); with SNB-19 CNS, 34.7%; in the experiment on U251 CNS it was 8.26% (active); with PC-3 prostate it was 21.3%. For the same molecule, the growth is -79.1% (active) with SK-MEL-5 melanoma, -46.8% (active) in the experiment on UACC-62 melanoma, -49.9% (active) in the experiment on LOX IMVI melanoma and 18.5% in the experiment with SK-MEL-28 melanoma.

As for `C=CC[Se]C(=O)c1ccccc1OC(C)=O`, the growth in the experiment on HCT-15 colon is 17.8%; in the experiment on HT29 colon, 14.4%; in the experiment with SNB-75 CNS, -65.1% (active); in the experiment with SNB-19 CNS, -23.2% (active); in the experiment with U251 CNS, -44% (active); in the experiment on PC-3 prostate, -28.3% (active). The growth in the experiment with SK-MEL-5 melanoma is -35.7% (active); in the experiment with UACC-62 melanoma it was -15.2% (active); with LOX IMVI melanoma, 21.7%; in the experiment on SK-MEL-28 melanoma, 4.12% (active).

On to `CC(=O)O[C@H]1CC[C@H]2[C@@H]3CC=C4c5nc(-c6ccccc6)sc5CC[C@]4(C)[C@H]3CC[C@]12C`, for which the growth is 9.12% (active) with HCT-15 colon; -31.5% (active) in the experiment with HT29 colon; 91.4% in the experiment on SNB-75 CNS; 67.4% with SNB-19 CNS; 47.5% in the experiment on U251 CNS; 72.3% in the experiment with PC-3 prostate. Further, the growth with SK-MEL-5 melanoma was 59.9%; in the experiment with UACC-62 melanoma it was 50.7%; with LOX IMVI melanoma, 29.8%; in the experiment with SK-MEL-28 melanoma, 90.4%.

Turning to `C=C1C(=O)O[C@H]2[C@H]1CC/C(COC(=O)C(=O)c1cn(Cc3ccccc3)c3ccccc13)=C\CC[C@@]1(C)O[C@@H]21`, the growth in the experiment on HCT-15 colon was -45.6% (active); in the experiment with HT29 colon, -40.2% (active); in the experiment on SNB-75 CNS it was -75.2% (active); in the experiment on SNB-19 CNS, 3.39% (active); with U251 CNS, -88.7% (active); with PC-3 prostate, -57.9% (active). For the same molecule, the growth was -96.6% (active) with SK-MEL-5 melanoma, -87.4% (active) in the experiment on UACC-62 melanoma, -93.3% (active) with LOX IMVI melanoma and -47.1% (active) in the experiment on SK-MEL-28 melanoma.

In the case of `COC(=O)[C@@H](C)C[C@H](Cc1ccccc1)NC(=O)c1csc([C@@H](C[C@H](C(C)C)N(C)C(=O)[C@H](C)NC(=O)[C@H]2CCCCN2C)OC(C)=O)n1`, the growth is 45.4% with HCT-15 colon; 9.42% (active) in the experiment with HT29 colon; 18.1% in the experiment with SNB-75 CNS; 27.7% in the experiment with SNB-19 CNS; 10.8% in the experiment with U251 CNS; 19.6% in the experiment with PC-3 prostate. The growth with SK-MEL-5 melanoma was 19.3%; in the experiment with UACC-62 melanoma, 28.4%; with LOX IMVI melanoma, 39.8%; with SK-MEL-28 melanoma it was 58.1%.

Regarding `C=CCCCN=C=S`, the growth was 55.4% in the experiment on HCT-15 colon; 37.4% in the experiment with HT29 colon; 64.2% with SNB-75 CNS; 84.2% with SNB-19 CNS; 79.5% in the experiment with U251 CNS; 87% in the experiment on PC-3 prostate. The growth in the experiment on SK-MEL-5 melanoma is 95.1%; with UACC-62 melanoma it was 63.4%; in the experiment with LOX IMVI melanoma, 53.8%; with SK-MEL-28 melanoma, 83.2%.

As to `COP(=S)(N1CC1)N1CC1`, the growth was 109% in the experiment on HCT-15 colon; 103% with HT29 colon; 103% in the experiment with SNB-75 CNS; 112% with SNB-19 CNS; 108% with U251 CNS; 91.9% in the experiment on PC-3 prostate. In addition, the growth with SK-MEL-5 melanoma is 104%; in the experiment with UACC-62 melanoma, 109%; in the experiment with LOX IMVI melanoma, 104%; in the experiment on SK-MEL-28 melanoma it was 114%.

As for `CCCCN(CCCC)P(=O)(Oc1ccccc1)Oc1ccccc1`, the growth in the experiment with HCT-15 colon is 68.1%; in the experiment with HT29 colon, 39.1%; with SNB-75 CNS, 50.9%; in the experiment with SNB-19 CNS, 60.1%; with U251 CNS it was 53.1%; with PC-3 prostate it was 38.6%. For the same molecule, the growth in the experiment with SK-MEL-5 melanoma is 67%; in the experiment on UACC-62 melanoma, 60.1%; with LOX IMVI melanoma it was 67.7%; in the experiment with SK-MEL-28 melanoma it was 94.1%.

Consider `O=C(CCCCCCC(=O)Nc1ccc(N(CCCl)CCCl)cc1)NO`, for which the growth in the experiment on HCT-15 colon was 72%; in the experiment with HT29 colon it was 30.5%; in the experiment on SNB-75 CNS it was 6.28% (active); in the experiment with SNB-19 CNS, 45%; with U251 CNS, 17.9%; in the experiment with PC-3 prostate, 54.6%. Besides, the growth is -56.6% (active) in the experiment on SK-MEL-5 melanoma, 14.5% in the experiment on UACC-62 melanoma, -19.9% (active) in the experiment with LOX IMVI melanoma and 35.3% with SK-MEL-28 melanoma.

In the case of `c1ccc(Nc2nc(-c3ccccc3)c[se]2)cc1`, the growth with HCT-15 colon was 86.9%; in the experiment on HT29 colon it was 102%; with SNB-75 CNS, 83%; in the experiment on SNB-19 CNS, 91.7%; in the experiment with U251 CNS it was 84.4%; in the experiment with PC-3 prostate it was 83.6%. Besides, the growth in the experiment on SK-MEL-5 melanoma is 89.2%; in the experiment with UACC-62 melanoma, 78.7%; in the experiment on LOX IMVI melanoma, 93.5%; with SK-MEL-28 melanoma it was 98.8%.

Take `CCOC(=O)[C@@H](C)C[C@H](Cc1ccccc1)NC(=O)c1csc([C@@H](C[C@H](C(C)C)N(C)C(=O)[C@H](CCC(C)C)NC(=O)[C@H]2CCCCN2C)OC(C)=O)n1`: the growth in the experiment with HCT-15 colon was 15.2%; in the experiment on HT29 colon it was -14.9% (active); in the experiment on SNB-75 CNS, 37.6%; with SNB-19 CNS, 39.9%; with U251 CNS, 2.75% (active); with PC-3 prostate, 13.7%. Also, the growth in the experiment on SK-MEL-5 melanoma was -25.5% (active); in the experiment with UACC-62 melanoma it was 40.7%; with LOX IMVI melanoma, 15.2%; in the experiment with SK-MEL-28 melanoma it was 64.8%.

As for `NC(CCl)CCl`, the growth was 87.3% with HCT-15 colon; 97.8% with HT29 colon; 90.3% in the experiment on SNB-75 CNS; 105% in the experiment with SNB-19 CNS; 99.8% in the experiment on U251 CNS; 104% with PC-3 prostate. Moreover, the growth in the experiment on SK-MEL-5 melanoma was 99.4%; in the experiment on UACC-62 melanoma, 99.9%; with LOX IMVI melanoma it was 106%; in the experiment with SK-MEL-28 melanoma, 98.3%.

Consider `COc1ccc(Nc2ccnc3cc(Cl)ccc23)cc1CN(CCCl)CCCl`, for which the growth in the experiment on HCT-15 colon is -12.1% (active); with HT29 colon it was 1.34% (active); in the experiment with SNB-75 CNS it was -10.8% (active); in the experiment with SNB-19 CNS, -0.124% (active); with U251 CNS, -11% (active); in the experiment on PC-3 prostate, -4.22% (active). Moreover, the growth with SK-MEL-5 melanoma was -88.4% (active); in the experiment on UACC-62 melanoma, -87% (active); in the experiment with LOX IMVI melanoma it was -51.6% (active); in the experiment with SK-MEL-28 melanoma, -38.3% (active).
